From PubChem BioAssay (NCATS)
Results filed as inconclusive are left out. A call without a number means that no potency is given here. Calls of active or inactive are those of the source. Calls come from the whole dose curve; as a rule, active = well fitted inhibition curve with a large enough effect; inconclusive = small, poorly fitted or top-dose-only effect; inactive = no such curve, though single readings can be large or run the other way. Numbered stars: 1 amine (or outer) side, 2 acyl side, 3 side chain; on linkers, the order of the positions; unused ones are H or OH. Bridge positions count the residues as written; N and C are the ends. Square brackets hold non-standard residues; d marks the D form. Peptide text beside a SMILES is read from it. * marks the point of attachment. pTerphenylCO(4''-OnC5H11) = CCCCCOc1ccc(-c2ccc(-c3ccc(C(=O)*)cc3)cc2)cc1; Orn(4R-OH,5R-OH) = O=C([C@H](C[C@@H](O)[C@@H](O)N[*:3])N[*:1])[*:2]; hTyr(3S-OH,4S-OH) = N[C@H](C(=O)O)[C@H](O)[C@@H](O)c1ccc(O)cc1; Pro(3S-OH,4S-Me) = C[C@H]1CN[C@H](C(=O)O)[C@H]1O; Hyp = O=C(O)[C@@H]1C[C@@H](O)CN1

Each compound was assayed against Retinaldehyde dehydrogenase 3 (Homo sapiens) (UniProt P47895) (assay: qHTS for Inhibitors of the Aldehyde Dehydrogenase Family (ALDH1A3) Primary screen (AID 2061315)). Details: ALDH inhibition qHTS; series mostly up to 56 µM.
`CC[C@H]1OC(=O)[C@H](C)[C@@H](O[C@H]2C[C@@](C)(OC)[C@@H](O)[C@H](C)O2)[C@H](C)[C@@H](O[C@@H]2O[C@H](C)C[C@H](N(C)C)[C@H]2O)[C@@](C)(O)C[C@@H](C)[C@@H]2N[C@@H](COCCOC)OC([C@H]2C)[C@]1(C)O` was tested, and the Potency was “inactive”. For `CNc1ccc([N+](=O)[O-])cc1-n1cnc(-c2ccc(C(F)(F)F)cc2)c1`, the Potency was “inactive”. In the case of `C[C@@H](O)[C@H](NC(=O)c1ccc(C#Cc2ccc(CN3CCOCC3)cc2)cc1)C(=O)NO`, the Potency is reported as “inactive”. In the case of `CN(C)c1ccnc2sc3c(=O)n(N4CCCCCC4)cnc3c12`, the Potency is reported as “inactive”. For `O=S(=O)(NC1CCC(c2cc(F)ccc2F)(S(=O)(=O)c2ccc(Cl)cc2)CC1)C(F)(F)F` (stereo not given), the Potency was “inactive”. With `C[C@@H]1C(=O)O[C@H]2[C@@H](O)C34[C@H]5C[C@@H](C(C)(C)C)C36[C@@H](OC(=O)[C@@H]6O)O[C@@]4(C(=O)O5)[C@@]12O` (stereo not given in full) the Potency was “inactive”. In the case of `CN(C)c1nc(Cc2ccc(NC(=O)c3ccc4ccccc4c3)cc2)nc(Cl)c1CC(=O)O`, the Potency is reported as “inactive”. In the case of `CC(=O)SCC(=O)c1ccc(NS(=O)(=O)c2ccc(OCCCN(C)C)cc2)nc1`, the Potency is reported as “inactive”. For `C=CC(C)(O)CC[C@@H]1[C@@]2(C)CCCC(C)(C)C2CC[C@@]1(C)O` (stereo not given in full), the Potency was “inactive”. For `O=[N+]([O-])c1cc(Cl)ccc1S(=O)(=O)N1CCN(Cc2ccccc2)CC1`, the Potency was “inactive”. `CCN1CCN(Cc2ccc(NC(=O)c3ccc(C)c(Oc4ncnc5[nH]c(C)cc45)c3)cc2C(F)(F)F)CC1` was tested, and the Potency was “inactive”. With `CC(C)(C)C1CCN(C(=O)n2ncc(C(O)(c3ccccc3)c3ccccc3)n2)CC1` the Potency was “inactive”. In the case of `CCC(C)c1ccc(NC(=O)Cn2cnc3c2c(=O)n(C)c(=O)n3C)cc1` (stereo not given), the Potency is reported as “inactive”. For `Cc1nc(C#Cc2ccnc(Cl)c2)c(C)n1-c1ccc(F)cc1`, the Potency was “inactive”. With `Cc1ccc(-c2c(-c3nn(C)c4ncnc(N5CCC(N6CCCCC6)C5)c34)cnn2C)cc1` (stereo not given) the Potency was “inactive”. In the case of `CCCCCOc1ccc(-c2ccc(-c3ccc(C(=O)N[C@H]4C[C@@H](O)[C@@H](O)NC(=O)[C@@H]5[C@@H](O)[C@@H](C)CN5C(=O)[C@H]([C@@H](C)O)NC(=O)[C@H]([C@H](O)[C@@H](O)c5ccc(O)cc5)NC(=O)[C@@H]5C[C@@H](O)CN5C(=O)[C@H]([C@@H](C)O)NC4=O)cc3)cc2)cc1` ({pTerphenylCO(4''-OnC5H11)}-[Orn(4R-OH,5R-OH)]T[Hyp][hTyr(3S-OH,4S-OH)]T[Pro(3S-OH,4S-Me)]; lactam 1-C), the Potency is reported as “inactive”. In the case of `CCOC(=O)c1ccc(N(C)c2csc(-c3ccccc3)n2)cc1`, the Potency is reported as “inactive”. For `O=C(Nc1ccc(N2CCC(C(=O)N3CCOCC3)CC2)cc1)c1cnc(Oc2ccccc2)nc1`, the Potency was “inactive”. In the case of `CNc1cc(OC)c(C(=O)N[C@@H]2CCN(Cc3ccccc3)[C@@H]2C)cc1Cl`, the Potency is reported as “inactive”. With `COc1cc(Br)c(S(=O)(=O)Nc2ccc(C(F)(F)F)c(O[C@@H]3CCN(C)C3)c2)cc1OC` the Potency was “inactive”. For `Cc1cc(-c2nc(-c3ccc(OC(F)(F)F)cc3)no2)nn1Cc1ccnc(N2CCN(C3CC3)CC2)c1`, the Potency was “inactive”. `NCc1c[nH]c(=S)n1C1CCc2c(F)cc(F)cc2C1` (stereo not given) was tested, and the Potency was “inactive”. In the case of `CCC(C)n1cc(C)c2c(C(=O)NCc3c(C)cc(C)[nH]c3=O)cc(-c3ccc(N4CCNCC4)nc3)cc21` (stereo not given), the Potency is reported as “inactive”. `CC(C)(N)c1ncc(-c2ccc(OC(F)(F)F)cc2)[nH]1` was tested, and the Potency was “inactive”. `CO[C@@H]1[C@@H](O[C@H]2O[C@@H](C)[C@H](O[C@@H]3C[C@](C)(O)[C@H](O)[C@@H](C)O3)[C@@H](N(C)C)[C@@H]2O)[C@@H](CC=O)C[C@@H](C)[C@@H](O[C@H]2CC[C@H](N(C)C)[C@H](C)O2)/C=C/C=C/C[C@@H](C)OC(=O)C[C@H]1O` was tested, and the Potency was “inactive”. `COc1ccc(-c2nc(-c3cc(C(F)(F)F)cc(C(F)(F)F)c3)n(Cc3ccc(C(N)=O)cc3)c2-c2ccc(OC)cc2)cc1` was tested, and the Potency was “inactive”. `Cc1ccc(COC(=O)N2CC[C@@H](CNc3ncccn3)[C@@H](F)C2)cc1` was tested, and the Potency was “inactive”. For `Cc1cc(CN)cc(C)c1NC(=O)c1ccc(-c2cc(Cl)ccc2Cl)o1`, the Potency was “inactive”. In the case of `CNC(=O)c1ccc2cc([C@@]3(O)CCn4cncc43)ccc2c1`, the Potency is reported as “inactive”. In the case of `CNCCCC1(c2ccccc2)OC(C)(C)c2ccccc21` (stereo not given), the Potency is reported as “inactive”. With `O=C(Nc1ccc(S(=O)(=O)Nc2ccccc2Cl)c(Cl)c1)c1ccccn1` the Potency was “inactive”. With `Cc1cc(-c2nncc3c(C(C)(C)C)c(OCc4ncnn4C)nn23)no1` the Potency was “inactive”. `Cc1oc(S(=O)(=O)N2CCCCC2)cc1NC(=O)Nc1ccccc1` was tested, and the Potency was “inactive”. For `O=C(Nc1ccccc1Br)NC1CCN(c2ccc(C(F)(F)F)cn2)C1` (stereo not given), the Potency was “inactive”. `CNC(=O)[C@@H](c1ccccc1)N1CCc2cc(OC)c(OC)cc2[C@@H]1CCc1ccc(C(F)(F)F)cc1` was tested, and the Potency was “inactive”. In the case of `COc1cc(Nc2nc3c(s2)CCCC3c2ccccc2)ccc1-n1cnc(C)c1` (stereo not given), the activity change, negative = inhibition is reported as 0.24% [at 11.2 µM] (inactive). For `CNc1cc2[nH]c(=O)n(-c3ccc(NC(=O)NS(=O)(=O)c4ccc(Cl)s4)cc3)c(=O)c2cc1F`, the Potency was “inactive”. `Cc1oc2ccccc2c1CNC(=O)NCc1cccs1` was tested, and the Potency was “inactive”. With `CCCCS(=O)(=O)NC(Cc1ccc(OCCCCC2CCNCC2)cc1)C(=O)O` (stereo not given) the Potency was “inactive”. With `Cc1cccc(C)c1OCc1cc(C(=O)N2CCC(c3ccncc3)CC2)no1` the Potency was “inactive”.
